Results on one molecule are retold here after ChEMBL document CHEMBL1961873, “Compounds: GSK PKIS; Assays: Nanosyn kinase panel” (2012).

Experiment [1] deals with Protein kinase C gamma type (Homo sapiens) (UniProt P05129). To be noted: at 1 µM.
Experiment [2] addresses T1, Protein kinase C iota type (Homo sapiens) (UniProt P41743).
T1 sequence (whole entry): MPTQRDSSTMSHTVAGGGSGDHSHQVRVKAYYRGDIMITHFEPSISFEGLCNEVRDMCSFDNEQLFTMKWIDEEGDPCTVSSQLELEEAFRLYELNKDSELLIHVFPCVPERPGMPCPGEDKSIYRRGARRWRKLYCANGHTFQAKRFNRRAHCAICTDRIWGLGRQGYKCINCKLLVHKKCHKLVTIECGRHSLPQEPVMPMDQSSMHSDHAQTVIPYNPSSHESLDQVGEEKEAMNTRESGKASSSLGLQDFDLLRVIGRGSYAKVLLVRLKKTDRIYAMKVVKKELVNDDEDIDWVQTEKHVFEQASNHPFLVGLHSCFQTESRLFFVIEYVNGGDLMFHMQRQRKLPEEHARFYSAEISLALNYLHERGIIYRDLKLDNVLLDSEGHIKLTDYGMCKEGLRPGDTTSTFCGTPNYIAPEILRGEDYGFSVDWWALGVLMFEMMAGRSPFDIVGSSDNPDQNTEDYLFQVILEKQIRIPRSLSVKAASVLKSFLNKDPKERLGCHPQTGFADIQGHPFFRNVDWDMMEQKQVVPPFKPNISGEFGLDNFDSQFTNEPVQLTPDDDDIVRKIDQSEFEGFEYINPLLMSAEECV
Conditions: at 0.1 µM.

Experiment [3] has as its target T1, Protein kinase C iota type (Homo sapiens). To be noted: at 1 µM.
Experiment [4] addresses Protein kinase C theta type (Homo sapiens) (UniProt Q04759). Conditions: at 0.1 µM.
For experiment [5] the target is unchanged. Conditions: at 1 µM.
Experiment [6] concerns the target Protein kinase C beta type (Homo sapiens) (UniProt P05771). Conditions: at 0.1 µM.
Experiment [7] shares this target. To be noted: at 1 µM.
For experiment [8], the target named is T2, Serine/threonine-protein kinase D1 (Homo sapiens) (UniProt Q15139).
T2 sequence (whole entry): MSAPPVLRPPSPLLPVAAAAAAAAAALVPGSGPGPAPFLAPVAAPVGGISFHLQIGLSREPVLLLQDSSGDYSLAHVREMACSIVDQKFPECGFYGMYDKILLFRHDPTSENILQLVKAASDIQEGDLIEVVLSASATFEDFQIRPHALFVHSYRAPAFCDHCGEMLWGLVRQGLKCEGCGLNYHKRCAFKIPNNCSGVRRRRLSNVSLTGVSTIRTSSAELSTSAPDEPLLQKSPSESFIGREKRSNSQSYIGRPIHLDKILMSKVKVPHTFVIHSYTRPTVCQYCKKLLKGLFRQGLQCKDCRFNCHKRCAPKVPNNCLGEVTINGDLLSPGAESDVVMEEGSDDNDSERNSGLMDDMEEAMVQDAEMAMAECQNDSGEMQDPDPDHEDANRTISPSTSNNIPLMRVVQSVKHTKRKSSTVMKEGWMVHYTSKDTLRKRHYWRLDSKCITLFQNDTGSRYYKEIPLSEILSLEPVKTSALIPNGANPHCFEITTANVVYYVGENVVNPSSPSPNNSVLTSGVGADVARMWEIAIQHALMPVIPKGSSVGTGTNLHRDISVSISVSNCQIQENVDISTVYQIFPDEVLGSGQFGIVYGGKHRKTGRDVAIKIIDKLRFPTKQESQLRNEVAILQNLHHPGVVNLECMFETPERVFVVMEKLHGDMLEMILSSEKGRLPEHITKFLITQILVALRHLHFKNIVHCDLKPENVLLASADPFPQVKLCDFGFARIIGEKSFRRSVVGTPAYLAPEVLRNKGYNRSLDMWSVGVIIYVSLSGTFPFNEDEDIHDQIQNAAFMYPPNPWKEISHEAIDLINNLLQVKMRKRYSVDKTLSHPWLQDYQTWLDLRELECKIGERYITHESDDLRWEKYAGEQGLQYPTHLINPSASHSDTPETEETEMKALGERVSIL
To be noted: at 0.1 µM.

Experiment [9] deals with T2, Serine/threonine-protein kinase D1 (Homo sapiens). To be noted: at 1 µM.
For experiment [10], the target named is T3, Serine/threonine-protein kinase D2 (Homo sapiens) (UniProt Q9BZL6).
T3 sequence (whole entry): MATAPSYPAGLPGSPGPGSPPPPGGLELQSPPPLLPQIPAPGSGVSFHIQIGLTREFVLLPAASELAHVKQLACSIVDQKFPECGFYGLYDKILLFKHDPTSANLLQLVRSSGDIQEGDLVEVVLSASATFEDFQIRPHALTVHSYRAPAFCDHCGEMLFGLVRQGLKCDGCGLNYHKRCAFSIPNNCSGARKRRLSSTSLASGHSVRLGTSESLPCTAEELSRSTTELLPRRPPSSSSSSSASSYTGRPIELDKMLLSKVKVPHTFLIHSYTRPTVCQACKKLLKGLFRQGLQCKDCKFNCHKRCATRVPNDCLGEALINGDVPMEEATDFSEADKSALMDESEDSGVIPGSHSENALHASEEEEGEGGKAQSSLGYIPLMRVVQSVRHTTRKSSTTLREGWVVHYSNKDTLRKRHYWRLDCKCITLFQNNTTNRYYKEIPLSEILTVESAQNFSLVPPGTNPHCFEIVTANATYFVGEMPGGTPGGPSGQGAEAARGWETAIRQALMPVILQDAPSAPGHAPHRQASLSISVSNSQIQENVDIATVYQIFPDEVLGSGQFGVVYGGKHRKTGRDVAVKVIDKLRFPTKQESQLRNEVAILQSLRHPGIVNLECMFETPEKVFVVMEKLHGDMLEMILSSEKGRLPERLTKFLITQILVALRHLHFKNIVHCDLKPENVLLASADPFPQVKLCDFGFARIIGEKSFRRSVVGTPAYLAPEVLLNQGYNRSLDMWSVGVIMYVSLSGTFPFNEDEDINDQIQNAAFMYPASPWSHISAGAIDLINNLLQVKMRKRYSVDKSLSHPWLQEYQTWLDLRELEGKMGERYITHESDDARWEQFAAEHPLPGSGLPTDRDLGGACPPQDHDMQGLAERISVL
Conditions: at 0.1 µM.

Experiment [11] addresses T3, Serine/threonine-protein kinase D2 (Homo sapiens). To be noted: at 1 µM.
The target in experiment [12] is T4, Serine/threonine-protein kinase D3 (Homo sapiens) (UniProt O94806).
T4 sequence (whole entry): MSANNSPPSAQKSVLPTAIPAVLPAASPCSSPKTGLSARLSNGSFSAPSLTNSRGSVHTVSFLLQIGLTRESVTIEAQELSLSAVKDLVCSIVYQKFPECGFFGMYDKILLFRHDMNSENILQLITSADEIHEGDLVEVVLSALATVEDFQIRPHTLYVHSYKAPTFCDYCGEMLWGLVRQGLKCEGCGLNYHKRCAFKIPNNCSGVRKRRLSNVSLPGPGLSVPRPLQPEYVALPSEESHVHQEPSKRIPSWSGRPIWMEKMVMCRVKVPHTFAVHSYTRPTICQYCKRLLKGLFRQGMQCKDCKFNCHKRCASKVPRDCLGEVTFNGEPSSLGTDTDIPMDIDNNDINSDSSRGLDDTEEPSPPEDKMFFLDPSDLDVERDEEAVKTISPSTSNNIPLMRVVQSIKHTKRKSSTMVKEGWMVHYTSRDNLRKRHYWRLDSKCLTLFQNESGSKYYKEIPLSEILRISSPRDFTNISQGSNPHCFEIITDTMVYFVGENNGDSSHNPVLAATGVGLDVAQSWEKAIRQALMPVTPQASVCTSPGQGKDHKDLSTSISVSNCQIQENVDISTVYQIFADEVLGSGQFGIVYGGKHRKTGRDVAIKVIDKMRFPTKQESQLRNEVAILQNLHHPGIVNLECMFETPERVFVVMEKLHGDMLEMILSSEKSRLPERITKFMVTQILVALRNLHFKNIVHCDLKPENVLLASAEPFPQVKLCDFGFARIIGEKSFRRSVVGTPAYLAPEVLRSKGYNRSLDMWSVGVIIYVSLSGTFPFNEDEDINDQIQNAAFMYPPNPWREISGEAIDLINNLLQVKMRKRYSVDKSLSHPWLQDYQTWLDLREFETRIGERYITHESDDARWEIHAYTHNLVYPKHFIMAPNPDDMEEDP
Conditions: at 0.1 µM.

Experiment [13] addresses T4, Serine/threonine-protein kinase D3 (Homo sapiens). To be noted: at 1 µM.
Experiment [14] concerns the target T5, cGMP-dependent protein kinase 1 (Homo sapiens) (UniProt Q13976).
T5 sequence (whole entry): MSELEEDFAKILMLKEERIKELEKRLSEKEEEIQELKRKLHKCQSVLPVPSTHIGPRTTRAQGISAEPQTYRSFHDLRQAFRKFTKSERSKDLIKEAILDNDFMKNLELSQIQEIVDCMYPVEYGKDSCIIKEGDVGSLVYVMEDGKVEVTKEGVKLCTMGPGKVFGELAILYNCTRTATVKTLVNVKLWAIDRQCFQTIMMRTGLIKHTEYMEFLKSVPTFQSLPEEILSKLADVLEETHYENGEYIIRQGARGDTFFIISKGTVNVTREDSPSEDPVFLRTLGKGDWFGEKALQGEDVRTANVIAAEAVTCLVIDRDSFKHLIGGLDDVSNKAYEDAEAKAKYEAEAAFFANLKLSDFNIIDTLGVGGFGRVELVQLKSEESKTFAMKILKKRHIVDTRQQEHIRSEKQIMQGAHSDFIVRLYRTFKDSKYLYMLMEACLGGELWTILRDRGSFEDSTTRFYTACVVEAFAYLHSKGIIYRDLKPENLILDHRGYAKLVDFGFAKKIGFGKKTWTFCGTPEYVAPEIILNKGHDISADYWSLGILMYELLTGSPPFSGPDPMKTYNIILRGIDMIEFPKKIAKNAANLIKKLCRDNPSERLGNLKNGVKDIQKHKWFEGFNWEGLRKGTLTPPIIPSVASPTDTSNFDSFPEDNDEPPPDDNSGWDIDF
To be noted: at 0.1 µM.

The target in experiment [15] is T5, cGMP-dependent protein kinase 1 (Homo sapiens). Conditions: at 1 µM.
The target in experiment [16] is T6, cGMP-dependent protein kinase 2 (Homo sapiens) (UniProt Q13237).
T6 sequence (whole entry): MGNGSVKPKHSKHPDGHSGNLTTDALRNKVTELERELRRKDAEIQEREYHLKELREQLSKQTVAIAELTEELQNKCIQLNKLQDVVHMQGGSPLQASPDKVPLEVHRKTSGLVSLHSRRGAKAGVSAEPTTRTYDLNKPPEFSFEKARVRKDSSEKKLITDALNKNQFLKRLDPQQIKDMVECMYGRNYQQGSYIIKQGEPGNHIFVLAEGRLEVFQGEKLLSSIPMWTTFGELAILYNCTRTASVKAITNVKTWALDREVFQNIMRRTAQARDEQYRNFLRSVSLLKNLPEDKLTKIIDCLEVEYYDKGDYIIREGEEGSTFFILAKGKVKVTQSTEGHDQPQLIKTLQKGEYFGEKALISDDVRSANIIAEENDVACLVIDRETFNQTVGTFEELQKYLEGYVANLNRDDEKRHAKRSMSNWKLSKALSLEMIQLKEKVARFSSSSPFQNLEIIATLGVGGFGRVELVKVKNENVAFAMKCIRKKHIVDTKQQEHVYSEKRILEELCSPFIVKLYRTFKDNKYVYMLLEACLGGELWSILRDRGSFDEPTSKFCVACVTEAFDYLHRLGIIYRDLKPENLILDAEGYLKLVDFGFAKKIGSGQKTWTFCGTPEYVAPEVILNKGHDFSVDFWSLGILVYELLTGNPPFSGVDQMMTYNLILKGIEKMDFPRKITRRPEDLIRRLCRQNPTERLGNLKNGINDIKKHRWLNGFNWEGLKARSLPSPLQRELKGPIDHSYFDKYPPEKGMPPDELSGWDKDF
To be noted: at 0.1 µM.

Experiment [17] has as its target T6, cGMP-dependent protein kinase 2 (Homo sapiens). To be noted: at 1 µM.
The target of experiment [18] is T7, cAMP-dependent protein kinase catalytic subunit PRKX (Homo sapiens) (UniProt P51817).
T7 sequence (whole entry): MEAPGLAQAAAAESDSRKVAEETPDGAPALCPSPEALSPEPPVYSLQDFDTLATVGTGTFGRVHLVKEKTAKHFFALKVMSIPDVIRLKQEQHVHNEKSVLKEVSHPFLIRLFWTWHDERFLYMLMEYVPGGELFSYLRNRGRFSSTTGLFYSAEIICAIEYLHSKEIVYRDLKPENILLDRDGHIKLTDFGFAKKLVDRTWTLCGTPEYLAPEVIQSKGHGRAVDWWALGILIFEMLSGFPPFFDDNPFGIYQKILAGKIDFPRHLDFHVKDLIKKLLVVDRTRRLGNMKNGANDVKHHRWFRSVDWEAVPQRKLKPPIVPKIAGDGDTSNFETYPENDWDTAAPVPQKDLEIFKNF
Conditions: at 0.1 µM.

Experiment [19] deals with T7, cAMP-dependent protein kinase catalytic subunit PRKX (Homo sapiens). Conditions: at 1 µM.
Experiment [20] deals with Rho-associated protein kinase 1 (Homo sapiens) (UniProt Q13464). Conditions: at 0.1 µM.
Chain of Rho-associated protein kinase 1 (Homo sapiens) (Q13464 2-1354 limits assumed): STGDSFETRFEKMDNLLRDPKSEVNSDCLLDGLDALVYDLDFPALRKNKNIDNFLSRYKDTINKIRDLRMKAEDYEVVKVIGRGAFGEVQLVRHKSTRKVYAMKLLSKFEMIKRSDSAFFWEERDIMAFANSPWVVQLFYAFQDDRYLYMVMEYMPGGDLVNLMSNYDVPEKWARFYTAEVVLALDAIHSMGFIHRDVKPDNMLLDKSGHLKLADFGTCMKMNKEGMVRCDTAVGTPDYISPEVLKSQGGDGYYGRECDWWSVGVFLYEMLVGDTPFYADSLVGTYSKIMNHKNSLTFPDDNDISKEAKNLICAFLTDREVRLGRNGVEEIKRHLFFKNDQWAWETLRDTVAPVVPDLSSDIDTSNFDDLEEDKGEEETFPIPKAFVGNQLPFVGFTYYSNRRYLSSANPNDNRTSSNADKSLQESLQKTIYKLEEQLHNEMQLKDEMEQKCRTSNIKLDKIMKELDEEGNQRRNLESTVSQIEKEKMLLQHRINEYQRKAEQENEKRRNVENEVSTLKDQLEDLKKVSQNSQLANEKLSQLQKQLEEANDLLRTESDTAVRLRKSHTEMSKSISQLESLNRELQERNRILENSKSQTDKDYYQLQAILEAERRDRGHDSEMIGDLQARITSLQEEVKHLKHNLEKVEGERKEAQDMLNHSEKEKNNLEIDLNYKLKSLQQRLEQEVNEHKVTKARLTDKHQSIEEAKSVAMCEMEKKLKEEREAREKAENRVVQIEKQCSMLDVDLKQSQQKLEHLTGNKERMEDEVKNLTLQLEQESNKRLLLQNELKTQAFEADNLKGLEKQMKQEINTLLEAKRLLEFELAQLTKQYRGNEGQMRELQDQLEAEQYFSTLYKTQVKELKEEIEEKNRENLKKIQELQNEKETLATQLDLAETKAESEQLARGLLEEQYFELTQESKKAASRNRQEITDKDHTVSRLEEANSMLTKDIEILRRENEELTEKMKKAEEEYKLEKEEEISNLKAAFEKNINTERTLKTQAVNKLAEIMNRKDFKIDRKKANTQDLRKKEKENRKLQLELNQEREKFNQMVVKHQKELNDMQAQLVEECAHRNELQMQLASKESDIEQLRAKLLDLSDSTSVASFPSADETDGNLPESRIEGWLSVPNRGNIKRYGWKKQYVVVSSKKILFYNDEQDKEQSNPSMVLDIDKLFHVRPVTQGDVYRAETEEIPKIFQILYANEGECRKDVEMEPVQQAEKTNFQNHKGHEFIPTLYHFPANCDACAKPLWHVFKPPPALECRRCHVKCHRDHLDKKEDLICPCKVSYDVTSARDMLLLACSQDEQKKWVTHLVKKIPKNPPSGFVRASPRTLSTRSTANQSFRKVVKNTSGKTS

Each structure is given as a SMILES string.

Chain of Protein kinase C beta type (Homo sapiens) (P05771 2-671 limits assumed): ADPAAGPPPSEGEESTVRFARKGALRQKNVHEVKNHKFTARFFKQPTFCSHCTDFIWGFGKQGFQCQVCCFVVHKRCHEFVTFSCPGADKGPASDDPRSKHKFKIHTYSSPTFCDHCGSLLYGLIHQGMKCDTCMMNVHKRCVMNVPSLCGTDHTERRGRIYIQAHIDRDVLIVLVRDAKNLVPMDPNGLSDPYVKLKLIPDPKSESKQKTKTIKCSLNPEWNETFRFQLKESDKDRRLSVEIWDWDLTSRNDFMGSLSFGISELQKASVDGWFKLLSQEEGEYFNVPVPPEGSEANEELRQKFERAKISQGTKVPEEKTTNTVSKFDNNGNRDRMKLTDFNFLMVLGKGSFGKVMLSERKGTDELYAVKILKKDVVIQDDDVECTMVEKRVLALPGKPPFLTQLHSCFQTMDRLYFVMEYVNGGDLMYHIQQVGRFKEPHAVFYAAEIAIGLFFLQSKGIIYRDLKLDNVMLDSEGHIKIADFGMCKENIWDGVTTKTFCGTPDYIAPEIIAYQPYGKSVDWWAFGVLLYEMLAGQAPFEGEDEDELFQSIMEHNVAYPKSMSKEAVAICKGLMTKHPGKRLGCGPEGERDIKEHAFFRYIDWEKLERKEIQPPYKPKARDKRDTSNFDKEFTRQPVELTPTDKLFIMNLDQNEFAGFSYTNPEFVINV
Chain of Protein kinase C theta type (Homo sapiens) (Q04759 whole entry, looked up): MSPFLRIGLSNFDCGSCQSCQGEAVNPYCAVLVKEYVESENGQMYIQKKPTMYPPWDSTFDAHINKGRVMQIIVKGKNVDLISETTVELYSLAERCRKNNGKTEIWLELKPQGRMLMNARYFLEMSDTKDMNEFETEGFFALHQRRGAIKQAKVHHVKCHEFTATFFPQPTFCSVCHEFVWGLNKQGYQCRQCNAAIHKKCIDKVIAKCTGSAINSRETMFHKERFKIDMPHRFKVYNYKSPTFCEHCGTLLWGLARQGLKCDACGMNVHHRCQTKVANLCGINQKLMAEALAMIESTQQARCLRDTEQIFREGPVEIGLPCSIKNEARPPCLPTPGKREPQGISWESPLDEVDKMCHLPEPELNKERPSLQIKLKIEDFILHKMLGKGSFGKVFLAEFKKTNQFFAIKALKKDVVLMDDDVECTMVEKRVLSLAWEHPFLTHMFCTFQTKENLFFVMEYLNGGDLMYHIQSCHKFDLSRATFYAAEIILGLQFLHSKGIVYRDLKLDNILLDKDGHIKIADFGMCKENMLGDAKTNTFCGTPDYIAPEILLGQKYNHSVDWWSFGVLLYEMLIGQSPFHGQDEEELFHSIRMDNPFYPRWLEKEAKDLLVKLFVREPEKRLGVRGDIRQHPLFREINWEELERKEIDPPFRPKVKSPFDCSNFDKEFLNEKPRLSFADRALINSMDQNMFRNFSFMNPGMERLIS

For the molecule `c1cnn2ncc(-c3ccnc(NCCCN4CCOCC4)n3)c2c1`, the inhibition in [1] came out at 4.8%; in [2], 0.92%; in experiment [3], 4.4%; in experiment [4], 2.07%; in [5], 2.41%; in [6], 1.96%. Besides, the inhibition in experiment [7] stood at 3.47%; in experiment [8], 2.81%; in experiment [9] it was 5.95%; in experiment [10], 3.62%; in experiment [11], 5.4%; in [12], 3.94%. The inhibition in experiment [13] turned out to be 5%; in experiment [14], 3.07%; in experiment [15], 8.93%; in experiment [16], 3.44%; in [17], 4.91%; in experiment [18] it was 1.06%. The results for the inhibition in [19] and in experiment [20] were 3.97% and 2.01%, respectively.

By inhibition is commonly meant the share of the control response that was lost under treatment. A high value points to a response far below the control.
